This is an account of results in paper PMC3218832.

Some targets named below: RELARELA (p65 homodimer) (Homo sapiens, UniProt Q04206 1-307); p50p50 homodimer (Homo sapiens, UniProt P19838 7-356); RELB subunit;p50 subunit (Homo sapiens;Homo sapiens, UniProt Q01201;P19838 120-401;7-356).
Holding throughout (assay): protein binding microarray; high values mean tight binding
What all share (conditions): dsDNA, one strand shown

The next assay addresses T1, p52p52 homodimer (Homo sapiens, UniProt Q00653 4-332).
T1 sequence: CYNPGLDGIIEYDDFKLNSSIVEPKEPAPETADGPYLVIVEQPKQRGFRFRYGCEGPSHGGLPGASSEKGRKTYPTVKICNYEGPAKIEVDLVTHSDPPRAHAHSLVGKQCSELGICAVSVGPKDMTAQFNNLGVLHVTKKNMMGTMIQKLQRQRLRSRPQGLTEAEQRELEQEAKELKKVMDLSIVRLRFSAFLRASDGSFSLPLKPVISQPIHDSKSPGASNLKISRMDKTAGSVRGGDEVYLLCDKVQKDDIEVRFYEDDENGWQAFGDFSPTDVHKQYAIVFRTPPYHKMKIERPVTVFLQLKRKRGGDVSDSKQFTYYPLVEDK

Assay [1] deals with RELA (p65) subunit of heterodimer;p50 subunit (Homo sapiens;Homo sapiens, UniProt Q04206;P19838 1-307;7-356).
RELA (p65) subunit of heterodimer;p50 subunit, sequence (Q04206 1-307, chain 1 of 2): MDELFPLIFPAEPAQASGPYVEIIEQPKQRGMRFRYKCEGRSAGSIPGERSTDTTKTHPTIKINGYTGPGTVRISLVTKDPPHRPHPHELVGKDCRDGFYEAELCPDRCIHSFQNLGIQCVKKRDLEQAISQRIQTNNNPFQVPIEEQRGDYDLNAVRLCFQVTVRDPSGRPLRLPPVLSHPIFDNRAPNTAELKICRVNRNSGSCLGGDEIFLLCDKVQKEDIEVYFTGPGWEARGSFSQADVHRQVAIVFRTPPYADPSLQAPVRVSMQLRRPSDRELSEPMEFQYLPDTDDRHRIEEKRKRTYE
RELA (p65) subunit of heterodimer;p50 subunit, sequence (P19838 7-356, chain 2 of 2): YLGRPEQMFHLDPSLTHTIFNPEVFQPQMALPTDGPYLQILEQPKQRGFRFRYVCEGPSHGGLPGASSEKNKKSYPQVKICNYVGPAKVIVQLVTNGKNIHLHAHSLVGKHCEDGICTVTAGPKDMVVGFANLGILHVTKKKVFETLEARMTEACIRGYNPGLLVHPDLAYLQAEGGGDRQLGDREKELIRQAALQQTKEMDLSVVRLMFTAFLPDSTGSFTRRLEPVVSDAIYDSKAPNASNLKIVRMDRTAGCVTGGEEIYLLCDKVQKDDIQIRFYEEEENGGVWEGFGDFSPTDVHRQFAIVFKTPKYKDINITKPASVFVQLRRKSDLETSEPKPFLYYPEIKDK
Assay [2] deals with RELA (p65) subunit of heterodimer;p52 subunit (Homo sapiens;Homo sapiens, UniProt Q04206;Q00653 1-307;4-332).
In another assay the target is T2, RELB subunit;p52 subunit (Homo sapiens;Homo sapiens, UniProt Q01201;Q00653 120-401;4-332).
T2 sequence 1: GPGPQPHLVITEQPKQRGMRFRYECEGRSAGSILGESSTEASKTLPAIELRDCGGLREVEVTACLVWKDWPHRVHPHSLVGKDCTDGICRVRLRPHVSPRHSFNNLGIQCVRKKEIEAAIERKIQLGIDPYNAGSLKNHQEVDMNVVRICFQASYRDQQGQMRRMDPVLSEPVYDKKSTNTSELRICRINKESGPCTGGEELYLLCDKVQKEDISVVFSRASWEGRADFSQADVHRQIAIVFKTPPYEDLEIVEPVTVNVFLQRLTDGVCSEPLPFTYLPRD
T2 sequence 2: T1 sequence

Assay [3] deals with C-Rel subunit;p50 subunit (Homo sapiens;Homo sapiens, UniProt Q04864;P19838 1-285;7-356).
Assay [4] addresses T3, C-Rel subunit;p52 subunit (Homo sapiens;Homo sapiens, UniProt Q04864;Q00653 1-285;4-332).
T3 sequence 1: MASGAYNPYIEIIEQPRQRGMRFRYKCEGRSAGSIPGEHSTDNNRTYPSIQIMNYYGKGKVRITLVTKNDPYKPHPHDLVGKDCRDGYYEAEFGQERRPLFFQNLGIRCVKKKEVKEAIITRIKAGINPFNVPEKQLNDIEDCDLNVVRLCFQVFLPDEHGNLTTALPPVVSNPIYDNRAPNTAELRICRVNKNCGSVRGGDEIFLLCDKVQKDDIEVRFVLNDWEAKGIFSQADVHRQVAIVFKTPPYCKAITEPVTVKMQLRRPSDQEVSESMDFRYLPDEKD
T3 sequence 2: T1 sequence

p50p50 homodimer, sequence (P19838 7-356): as the sequence (P19838 7-356, chain 2 of 2) above
RELARELA (p65 homodimer), sequence (Q04206 1-307): as the sequence (Q04206 1-307, chain 1 of 2) above

As for AGGAGCCCCCT, the binding signal with RELARELA (p65 homodimer) was -0.528 z-score; with p50p50 homodimer, 1.32 z-score; with p52p52 homodimer, 0.61 z-score; in [1], 1.07 z-score; in assay [2], 0.992 z-score; in the assay with RELB subunit;p50 subunit, 1.2 z-score. For the same sequence, the figures for the binding signal (with RELB subunit;p52 subunit; in assay [3]; in assay [4]) were 1.26 z-score, 1.02 z-score and 0.757 z-score, respectively.

As to AGAGGAATCCC, the binding signal turned out to be 0.476 z-score with RELARELA (p65 homodimer); 0.189 z-score in the assay with p50p50 homodimer; 0.335 z-score with p52p52 homodimer; 0.188 z-score in [1]; 0.227 z-score in [2]; 0.0745 z-score with RELB subunit;p50 subunit. For the same sequence, the results for the binding signal (with RELB subunit;p52 subunit; in assay [3]; in [4]) were 0.269 z-score, 0.405 z-score and 0.416 z-score, respectively.

In the case of GAGAGGTCCCT, the binding signal with RELARELA (p65 homodimer) came to 0.699 z-score; in the assay with p50p50 homodimer, 0.517 z-score; with p52p52 homodimer, 0.431 z-score; in [1] it was 0.364 z-score; in [2], 0.0823 z-score; in the assay with RELB subunit;p50 subunit it was 0.659 z-score. The figures for the binding signal (with RELB subunit;p52 subunit; in assay [3]; in [4]) were 0.436 z-score, 0.182 z-score and 0.0392 z-score, respectively.

For AAGAATCCCCC, the binding signal with RELARELA (p65 homodimer) was 1.26 z-score; in the assay with p50p50 homodimer it was 1.57 z-score; in the assay with p52p52 homodimer, 2.41 z-score; in [1], 2.44 z-score; in assay [2], 2.16 z-score; with RELB subunit;p50 subunit, 2.64 z-score. Also, the binding signal stood at 2.41 z-score with RELB subunit;p52 subunit, 1.79 z-score in assay [3] and 1.99 z-score in [4].

With CGAGTGACCCT, the binding signal in the assay with RELARELA (p65 homodimer) was -1.21 z-score; in the assay with p50p50 homodimer, -1.33 z-score; with p52p52 homodimer it was -0.545 z-score; in assay [1] it was -0.827 z-score; in [2], -0.906 z-score; with RELB subunit;p50 subunit, -0.855 z-score. Also, the figures for the binding signal (in the assay with RELB subunit;p52 subunit; in [3]; in [4]) were -0.722 z-score, -1.34 z-score and -0.744 z-score, respectively.

Consider GAATAGACCCT, for which the binding signal in the assay with RELARELA (p65 homodimer) is -0.683 z-score; in the assay with p50p50 homodimer it was -0.579 z-score; with p52p52 homodimer, -0.346 z-score; in [1] it was -0.545 z-score; in assay [2], -0.606 z-score; in the assay with RELB subunit;p50 subunit, -0.679 z-score. In addition, the results for the binding signal (in the assay with RELB subunit;p52 subunit; in assay [3]; in assay [4]) were -0.749 z-score, -1.19 z-score and -0.574 z-score, respectively.

AAAGGATCCCT: the binding signal was -0.446 z-score with RELARELA (p65 homodimer); -0.455 z-score with p50p50 homodimer; -0.198 z-score with p52p52 homodimer; -0.582 z-score in assay [1]; -0.469 z-score in assay [2]; -0.388 z-score with RELB subunit;p50 subunit. The results for the binding signal (with RELB subunit;p52 subunit; in assay [3]; in assay [4]) were -0.424 z-score, -0.748 z-score and -0.634 z-score, respectively.

On to GGAGGGATCCT, for which the binding signal in the assay with RELARELA (p65 homodimer) was -0.405 z-score; in the assay with p50p50 homodimer, -1.1 z-score; with p52p52 homodimer, -0.254 z-score; in [1], -0.619 z-score; in assay [2] it was -0.58 z-score; with RELB subunit;p50 subunit it was -0.707 z-score. Further, the results for the binding signal (with RELB subunit;p52 subunit; in [3]; in assay [4]) were -0.517 z-score, -1.01 z-score and -0.454 z-score, respectively.

On to GGGTAGGCCCC, for which the binding signal with RELARELA (p65 homodimer) was -0.379 z-score; with p50p50 homodimer, 0.314 z-score; in the assay with p52p52 homodimer it was 1.45 z-score; in assay [1], 0.396 z-score; in [2], 1.04 z-score; with RELB subunit;p50 subunit it was 0.459 z-score. Further, the binding signal was 0.305 z-score in the assay with RELB subunit;p52 subunit, 0.392 z-score in assay [3] and 0.593 z-score in assay [4].

Consider CAGTGACCCCT, for which the binding signal in the assay with RELARELA (p65 homodimer) was -0.538 z-score; with p50p50 homodimer, -0.115 z-score; with p52p52 homodimer, -0.0283 z-score; in assay [1], -0.321 z-score; in assay [2], -0.373 z-score; with RELB subunit;p50 subunit, -0.303 z-score. In addition, the binding signal with RELB subunit;p52 subunit is -0.116 z-score; in assay [3] it was -0.672 z-score; in [4], -0.427 z-score.

On to CGAGAAATCCC, for which the binding signal in the assay with RELARELA (p65 homodimer) came out at 1.4 z-score; with p50p50 homodimer, 0.819 z-score; with p52p52 homodimer, 0.839 z-score; in assay [1], 0.872 z-score; in [2], 0.718 z-score; in the assay with RELB subunit;p50 subunit it was 0.773 z-score. Moreover, the binding signal with RELB subunit;p52 subunit was 0.543 z-score; in assay [3] it was 0.883 z-score; in [4], 0.451 z-score.

In the case of CAATAACTCCC, the binding signal in the assay with RELARELA (p65 homodimer) is 0.145 z-score; with p50p50 homodimer, 0.702 z-score; in the assay with p52p52 homodimer, 0.0211 z-score; in assay [1], 0.38 z-score; in assay [2], -0.231 z-score; with RELB subunit;p50 subunit, 0.426 z-score. Moreover, the figures for the binding signal (with RELB subunit;p52 subunit; in assay [3]; in assay [4]) were -0.00688 z-score, 0.223 z-score and -0.12 z-score, respectively.

For the sequence CAGAATTCCCC, the binding signal was 3.2 z-score with RELARELA (p65 homodimer); 1.49 z-score with p50p50 homodimer; 2.61 z-score in the assay with p52p52 homodimer; 2.25 z-score in assay [1]; 2.29 z-score in assay [2]; 2.26 z-score in the assay with RELB subunit;p50 subunit. Moreover, the binding signal in the assay with RELB subunit;p52 subunit is 2.21 z-score; in assay [3] it was 1.73 z-score; in assay [4], 2.61 z-score.

Regarding CGGTATCCCCC, the binding signal with RELARELA (p65 homodimer) came to 0.855 z-score; with p50p50 homodimer it was 1.13 z-score; with p52p52 homodimer, 2.07 z-score; in assay [1], 1.69 z-score; in assay [2], 1.56 z-score; with RELB subunit;p50 subunit it was 1.33 z-score. In addition, the values for the binding signal (with RELB subunit;p52 subunit; in assay [3]; in assay [4]) were 1.65 z-score, 1.23 z-score and 1.71 z-score, respectively.

For the sequence GAAGGCTCCCT, the binding signal with RELARELA (p65 homodimer) was -0.795 z-score; with p50p50 homodimer, -1.03 z-score; with p52p52 homodimer, -0.473 z-score; in [1], -0.74 z-score; in assay [2], -0.784 z-score; with RELB subunit;p50 subunit, -0.594 z-score. Also, the results for the binding signal (with RELB subunit;p52 subunit; in [3]; in [4]) were -0.67 z-score, -1.02 z-score and -0.773 z-score, respectively.

Regarding CGGGGGTCCCT, the binding signal was determined as 0.00646 z-score in the assay with RELARELA (p65 homodimer); 1.14 z-score with p50p50 homodimer; 0.985 z-score in the assay with p52p52 homodimer; 0.963 z-score in assay [1]; 1.07 z-score in [2]; 1.06 z-score with RELB subunit;p50 subunit. For the same sequence, the binding signal came out at 1.23 z-score with RELB subunit;p52 subunit, 0.761 z-score in assay [3] and 0.926 z-score in assay [4].
